# Measured values from PubChem BioAssay (EPA / NIEHS).
# Inconclusive results are not listed. The source made the active and inactive calls. The calls were made as follows: active = hit-call score of the fitted dose curve at least 0.9, where 1 is the maximum; inconclusive = response in the unintended direction; inactive = score below 0.9.
# Experiments:
# [1] = target: rat Neurokinin-1 Receptor (NK1), Tacr1 (gene 24807) (UniProt P14600); assay: NVS_GPCR_rNK1: NovaScreen (NVS) G Protein-Coupled Receptor Assay for rat Neurokinin-1 Receptor (NK1) (AID 2283309)
# Method in brief: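 Competitive radioligand binding to NK1 in rat submaxillary membranes, 1 h incubation, filtration and scintillation read-out. Compounds first screened at 25 uM in duplicate, then concentration-response for actives; signal loss relative to DMSO.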
# [2] = target: rat Neurokinin-3 Receptor (NK3), Tacr3 (gene 24808) (UniProt P16177); assay: NVS_GPCR_rNK3: NovaScreen (NVS) G Protein-Coupled Receptor Assay for rat Neurokinin-3 Receptor (NK3) (AID 2283310)
# Method in brief: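 Filter-based radioligand displacement on rat cortex membrane preparations, read by scintillation 2 h post-dose. Chemicals first tested in duplicate at 25 uM; actives followed up in concentration series with a 50 uM maximum.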
# [3] = target: rat Opioid Receptor, Non-selective Sodium (Na+) Binding, Oprm1 (gene 25601) (UniProt P33535); assay: NVS_GPCR_rOpiate_NonSelectiveNa: NovaScreen (NVS) G Protein-Coupled Receptor Assay for rat Opioid Receptor, Non-selective Sodium (Na+) Binding (AID 2283311)
# Method in brief: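 Filtration radioligand binding on rat forebrain membrane preparations, read 1.5 h after dosing. Single-concentration 25 µM primary screen in duplicate, followed by singleton concentration series to 50 µM max for actives; DMSO baseline.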
# [4] = target: bovine Gamma-Aminobutyric Acid Type A Receptor BDZ, alpha 1 site (GABARa1), GABRA1 (gene 780973) (UniProt P08219); assay: NVS_LGIC_bGABARa1: NovaScreen (NVS) Ligand-Gated Ion Channel Assay for bovine Gamma-Aminobutyric Acid Type A Receptor BDZ, alpha 1 site (GABARa1) (AID 2283321)
# Method in brief: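 Bovine cortex membrane preparation, benzodiazepine site on GABA-A alpha1; specific radioligand displacement read after 0.75 h by filtration and scintillation. Screen at 25 uM, then singleton titrations up to 50 uM; DMSO baseline.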
# [5] = NVS_IC_rCaDHPRCh_L: NovaScreen (NVS) Ion Channel Assay for rat Calcium Channel, Type L, Dihydropyridine Site (CaDHPRCh_L) (AID 2283320)
# Method in brief: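 Rat cortex membrane preparation; dihydropyridine-site radioligand displacement read 1 h post-dose by filtration and scintillation. Primary single-point screen 25 uM in duplicate, then concentration series to 50 uM maximum; DMSO as negative control.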
# [6] = target: rat Adrenergic Receptor, Beta (Adrb), Non-selective Binding, Adrb1 (gene 24925) (UniProt P18090); assay: NVS_GPCR_rAdrb_NonSelective: NovaScreen (NVS) G Protein-Coupled Receptor Assay for rat Adrenergic Receptor, Beta (Adrb), Non-selective Binding (AID 2283298)
# Method in brief: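 Rat cortical membranes incubated 1 h with beta-adrenergic radioligand and test chemical; bound ligand measured by filtration and scintillation counting. Screen at 25 uM duplicate, then concentration series with 50 uM maximum; loss of signal versus DMSO.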
# NCBI gene 24521 = assay: NVS_IC_rKATPCh: NovaScreen (NVS) Ion Channel Assay for rat Potassium Channel, ATP-Sensitive (KATPCh) (AID 2283319)
# Method in brief: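 Primary duplicate screen at 25 uM, then singleton concentration series to 50 uM maximum, in a rat cortex membrane radioligand displacement assay. Binding measured by filtration and scintillation 2 h post-dose; DMSO baseline.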
# [7] = test system: rat Adrenergic, Alpha 1B Receptor (Adra1B), gene 24173; assay: NVS_GPCR_rAdra1B: NovaScreen (NVS) G Protein-Coupled Receptor Assay for rat Adrenergic, Alpha 1B Receptor (Adra1B) (AID 2283297)
# Method in brief: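 Filter-binding radioligand competition on membranes from rat liver, read after 1 h by scintillation counting. Single-concentration duplicate screen at 25 uM, followed by concentration-response on actives, normalised to DMSO.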
# [8] = target: rat Neonicotinoid receptor (NNR), Chrna7 (gene 25302) (UniProt Q05941); assay: NVS_LGIC_rNNR_BungSens: NovaScreen (NVS) Ligand-Gated Ion Channel Assay for rat Neonicotinoid receptor (NNR) (AID 2283315)
# Method in brief: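 Rat cortical membrane preparation incubated 2.5 h with tritiated or iodinated radioligand and test chemical. Bound radioactivity was filtered and counted by scintillation, and displacement was analysed against DMSO.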
# [9] = target: rat Somatostatin Receptor (SST), Sstr1 (gene 25033) (UniProt P28646); assay: NVS_GPCR_rSST: NovaScreen (NVS) G Protein-Coupled Receptor Assay for rat Somatostatin Receptor (SST) (AID 2283314)
# Method in brief: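 Single-concentration duplicate screen (25 uM), then concentration-response up to 50 uM for chemicals passing a threshold such as 30% inhibition. Membranes came from rat forebrain. Binding was measured 1 h post-dose by filter radiodetection and scintillation, relative to DMSO.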
# [10] = target: rat Opioid Receptor, Non-selective Binding, Oprm1 (gene 25601) (UniProt P33535); assay: NVS_GPCR_rOpiate_NonSelective: NovaScreen (NVS) G Protein-Coupled Receptor Assay for rat Opioid Receptor, Non-selective Binding (AID 2283318)
# Method in brief: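 Filter-based radioligand displacement using rat forebrain membrane preparations, measured 1.5 h post-dosing. Single-concentration duplicate screen at 25 uM, follow-up in concentration series; activity taken as signal loss relative to DMSO.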
# [11] = target: Metabotropic glutamate receptor 1 (Rattus norvegicus) (UniProt P23385); assay: NVS_GPCR_rmMGluR1: NovaScreen (NVS) G Protein-Coupled Receptor Assay for rat Glutamate Metabotropic Receptor 1 (MGluR1) (AID 2283305)
# Method in brief: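 Binding to native receptor from rat cerebellum extract, measured as displacement of a radioligand (scintillation counting, filter separation) after 1 hour. Compounds tested at 25 uM in duplicate, then titrated to a 50 uM maximum.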
# Adra2b (gene 24174) = Adra2b (gene 24174) (UniProt P19328); assay: NVS_GPCR_rmAdra2B: NovaScreen (NVS) G Protein-Coupled Receptor Assay for hybird cells Adrenergic, Alpha 2B Receptor (Adra2B) (AID 2283306)
# Method in brief: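 Compounds screened first at 25 uM in duplicate, with actives followed up in concentration-response; specific radioligand displacement from hybrid neuroglioma/blastoma cell membrane preparations measured by filter scintillation counting after 1 h, normalized to DMSO.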
# NCBI gene 257648 = assay: NVS_IC_rCaChN: NovaScreen (NVS) Ion Channel Assay for Calcium Channel, Type N (CaChN) (AID 2283317)
# [12] = target: Voltage-dependent N-type calcium channel subunit alpha-1B (Rattus norvegicus) (UniProt Q02294); assay: NVS_IC_rCaChN: NovaScreen (NVS) Ion Channel Assay for rat Calcium Channel, Type N (CaChN) (AID 2283317)
# [13] = target: rat Gamma-Aminobutyric Acid Type B Receptor (GABBR), Gabbr1 (gene 81657) (UniProt Q9Z0U4); assay: NVS_GPCR_rGABBR: NovaScreen (NVS) G Protein-Coupled Receptor Assay for rat Gamma-Aminobutyric Acid Type B Receptor (GABBR) (AID 2283301)
# Method in brief: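 Rat cortical membrane preparation, competitive radioligand binding for 1 h with filtration and scintillation readout. Actives from duplicate single-point 25 uM screening proceeded to concentration series with 50 uM top concentration.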
# [14] = target: rat Histamine Receptor (H3), Hrh3 (gene 85268) (UniProt Q9QYN8); assay: NVS_GPCR_rH3: NovaScreen (NVS) G Protein-Coupled Receptor Assay for rat Histamine Receptor (H3) (AID 2283303)
# Method in brief: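 Filter-binding radioligand competition on rat forebrain membranes, 1 h incubation; compounds screened at 25 µM in duplicate and followed in concentration series to 50 µM, loss of bound signal vs DMSO.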
# [15] = target: human Neonicotinoid receptor (NNR), CHRNA2 (gene 1135) (UniProt Q15822); assay: NVS_LGIC_hNNR_NBungSens: NovaScreen (NVS) Ligand-Gated Ion Channel Assay for human Neonicotinoid receptor (NNR) (AID 2283313)
# Method in brief: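 Compounds first screened in duplicate at 25 uM, then actives re-tested in single-replicate dose series up to 50 uM. Binding measured as displacement of specific radioligand from neuroblastoma membrane receptors after 2 h, scintillation read on filters.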
# [16] = target: rat Vasopressin 1 Receptor (V1), Avpr1a (gene 25107) (UniProt P30560); assay: NVS_GPCR_rV1: NovaScreen (NVS) G Protein-Coupled Receptor Assay for rat Vasopressin 1 Receptor (V1) (AID 2283316)
# Method in brief: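 Concentration-response up to 50 uM for chemicals passing a threshold such as 30% inhibition in an initial duplicate 25 uM screen. Displacement of radioligand from rat liver membranes measured after 1.5 h by filtration and scintillation.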
# [17] = target: rat Corticotropin Releasing Factor Receptor (CRF), Crhr1 (gene 58959) (UniProt P35353); assay: NVS_GPCR_rCRF: NovaScreen (NVS) G Protein-Coupled Receptor Assay for rat Corticotropin Releasing Factor Receptor (CRF) (AID 2283300)
# Method in brief: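 Single-concentration (25 uM, duplicate) radioligand binding on rat cortical membrane preparations, counted by scintillation after 2 h. Activity scored as signal loss relative to DMSO negative control.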
# rat Neurokinin-1 Receptor (NK1), Tacr1 (gene 24807), sequence (P14600 whole entry, looked up): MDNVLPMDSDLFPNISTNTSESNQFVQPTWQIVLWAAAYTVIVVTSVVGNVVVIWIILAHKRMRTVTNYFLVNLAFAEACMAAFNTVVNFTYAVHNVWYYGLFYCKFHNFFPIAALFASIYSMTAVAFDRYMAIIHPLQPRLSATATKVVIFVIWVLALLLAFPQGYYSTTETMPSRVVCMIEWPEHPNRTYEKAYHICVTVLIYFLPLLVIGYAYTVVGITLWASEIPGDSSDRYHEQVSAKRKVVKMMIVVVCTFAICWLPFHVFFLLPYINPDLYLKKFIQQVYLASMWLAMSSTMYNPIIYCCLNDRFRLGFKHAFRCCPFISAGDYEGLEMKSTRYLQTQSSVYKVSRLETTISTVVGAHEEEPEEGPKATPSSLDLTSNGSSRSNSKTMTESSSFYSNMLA
# rat Neurokinin-3 Receptor (NK3), Tacr3 (gene 24808), sequence (P16177 whole entry, looked up): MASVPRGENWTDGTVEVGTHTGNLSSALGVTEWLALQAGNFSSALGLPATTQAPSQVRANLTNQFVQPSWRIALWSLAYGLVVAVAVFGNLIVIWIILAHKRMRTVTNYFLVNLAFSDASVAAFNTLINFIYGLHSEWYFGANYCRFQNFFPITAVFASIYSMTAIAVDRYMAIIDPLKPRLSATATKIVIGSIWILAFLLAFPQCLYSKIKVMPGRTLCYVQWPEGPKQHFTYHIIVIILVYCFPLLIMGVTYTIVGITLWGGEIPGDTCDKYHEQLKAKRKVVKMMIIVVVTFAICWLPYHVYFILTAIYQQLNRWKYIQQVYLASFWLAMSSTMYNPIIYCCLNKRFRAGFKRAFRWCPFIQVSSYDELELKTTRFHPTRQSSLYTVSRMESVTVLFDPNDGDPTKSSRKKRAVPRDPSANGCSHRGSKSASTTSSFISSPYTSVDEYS
# rat Somatostatin Receptor (SST), Sstr1 (gene 25033), sequence (P28646 whole entry, looked up): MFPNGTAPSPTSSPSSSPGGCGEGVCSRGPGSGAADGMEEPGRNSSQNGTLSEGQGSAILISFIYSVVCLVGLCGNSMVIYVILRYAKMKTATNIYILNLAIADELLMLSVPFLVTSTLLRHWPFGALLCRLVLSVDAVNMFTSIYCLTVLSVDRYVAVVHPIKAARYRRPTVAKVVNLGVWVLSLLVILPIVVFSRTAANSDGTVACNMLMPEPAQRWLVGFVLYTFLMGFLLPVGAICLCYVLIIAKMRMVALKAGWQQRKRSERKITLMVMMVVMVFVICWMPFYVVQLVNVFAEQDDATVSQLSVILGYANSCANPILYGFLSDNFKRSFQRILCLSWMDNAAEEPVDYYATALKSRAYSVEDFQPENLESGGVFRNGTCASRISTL
# rat Opioid Receptor, Non-selective Sodium (Na+) Binding, Oprm1 (gene 25601), sequence (P33535 whole entry, looked up): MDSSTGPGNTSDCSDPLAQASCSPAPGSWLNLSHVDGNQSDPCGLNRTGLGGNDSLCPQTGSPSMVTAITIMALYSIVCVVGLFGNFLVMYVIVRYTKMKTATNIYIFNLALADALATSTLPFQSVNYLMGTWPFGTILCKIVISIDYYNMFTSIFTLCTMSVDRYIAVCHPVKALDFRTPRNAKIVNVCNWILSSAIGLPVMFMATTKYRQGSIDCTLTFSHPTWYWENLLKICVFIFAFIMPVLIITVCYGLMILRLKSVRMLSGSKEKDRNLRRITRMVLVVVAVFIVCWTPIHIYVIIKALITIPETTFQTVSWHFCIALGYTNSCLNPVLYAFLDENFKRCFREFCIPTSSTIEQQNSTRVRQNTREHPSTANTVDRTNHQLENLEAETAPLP
# rat Opioid Receptor, Non-selective Binding, Oprm1 (gene 25601), sequence (P33535 whole entry, looked up): as above
# Metabotropic glutamate receptor 1 (Rattus norvegicus), sequence (P23385 whole entry, looked up): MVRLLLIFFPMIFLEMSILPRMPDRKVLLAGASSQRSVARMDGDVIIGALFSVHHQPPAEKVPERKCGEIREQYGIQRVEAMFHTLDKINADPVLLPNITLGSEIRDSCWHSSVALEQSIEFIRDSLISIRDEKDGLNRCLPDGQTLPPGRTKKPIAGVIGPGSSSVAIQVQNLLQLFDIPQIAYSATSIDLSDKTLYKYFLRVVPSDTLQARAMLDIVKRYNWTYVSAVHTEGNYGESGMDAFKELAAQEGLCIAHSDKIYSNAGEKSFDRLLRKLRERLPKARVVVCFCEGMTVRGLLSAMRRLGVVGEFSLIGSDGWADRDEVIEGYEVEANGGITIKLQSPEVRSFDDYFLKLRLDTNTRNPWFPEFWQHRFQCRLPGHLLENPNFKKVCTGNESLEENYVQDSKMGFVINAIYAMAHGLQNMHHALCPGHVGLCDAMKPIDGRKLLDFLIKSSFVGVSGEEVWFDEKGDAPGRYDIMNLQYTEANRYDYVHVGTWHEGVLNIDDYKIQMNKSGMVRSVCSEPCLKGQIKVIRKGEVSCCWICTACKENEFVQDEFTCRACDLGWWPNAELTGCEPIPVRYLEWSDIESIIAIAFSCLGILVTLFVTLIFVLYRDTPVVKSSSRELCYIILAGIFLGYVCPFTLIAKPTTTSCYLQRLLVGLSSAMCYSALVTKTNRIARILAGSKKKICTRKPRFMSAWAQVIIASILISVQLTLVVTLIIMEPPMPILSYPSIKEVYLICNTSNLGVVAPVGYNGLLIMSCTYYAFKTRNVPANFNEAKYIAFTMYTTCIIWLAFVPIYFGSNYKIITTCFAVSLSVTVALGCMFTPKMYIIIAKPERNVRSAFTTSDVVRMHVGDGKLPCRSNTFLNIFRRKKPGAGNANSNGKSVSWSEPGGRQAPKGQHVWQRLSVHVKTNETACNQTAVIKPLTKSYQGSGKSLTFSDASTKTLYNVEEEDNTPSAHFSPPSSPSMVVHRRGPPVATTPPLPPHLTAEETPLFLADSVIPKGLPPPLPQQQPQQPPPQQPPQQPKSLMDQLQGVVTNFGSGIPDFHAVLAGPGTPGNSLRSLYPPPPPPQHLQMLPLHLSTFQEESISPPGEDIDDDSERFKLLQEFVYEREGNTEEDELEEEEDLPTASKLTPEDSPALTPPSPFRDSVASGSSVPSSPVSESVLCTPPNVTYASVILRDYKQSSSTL
# Adra2b (gene 24174), sequence (P19328 whole entry, looked up): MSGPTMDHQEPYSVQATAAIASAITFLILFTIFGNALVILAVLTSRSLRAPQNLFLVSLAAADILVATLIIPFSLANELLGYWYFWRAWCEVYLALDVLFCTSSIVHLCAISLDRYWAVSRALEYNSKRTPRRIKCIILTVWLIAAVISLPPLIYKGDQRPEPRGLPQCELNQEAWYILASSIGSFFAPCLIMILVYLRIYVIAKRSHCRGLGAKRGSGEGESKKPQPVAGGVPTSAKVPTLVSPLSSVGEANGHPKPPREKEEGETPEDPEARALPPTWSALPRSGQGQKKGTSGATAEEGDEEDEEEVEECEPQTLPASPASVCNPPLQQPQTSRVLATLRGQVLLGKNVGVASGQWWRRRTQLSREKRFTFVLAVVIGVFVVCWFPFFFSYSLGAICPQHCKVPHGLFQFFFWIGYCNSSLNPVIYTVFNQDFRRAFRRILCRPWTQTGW
# rat Neonicotinoid receptor (NNR), Chrna7 (gene 25302), sequence (Q05941 whole entry, looked up): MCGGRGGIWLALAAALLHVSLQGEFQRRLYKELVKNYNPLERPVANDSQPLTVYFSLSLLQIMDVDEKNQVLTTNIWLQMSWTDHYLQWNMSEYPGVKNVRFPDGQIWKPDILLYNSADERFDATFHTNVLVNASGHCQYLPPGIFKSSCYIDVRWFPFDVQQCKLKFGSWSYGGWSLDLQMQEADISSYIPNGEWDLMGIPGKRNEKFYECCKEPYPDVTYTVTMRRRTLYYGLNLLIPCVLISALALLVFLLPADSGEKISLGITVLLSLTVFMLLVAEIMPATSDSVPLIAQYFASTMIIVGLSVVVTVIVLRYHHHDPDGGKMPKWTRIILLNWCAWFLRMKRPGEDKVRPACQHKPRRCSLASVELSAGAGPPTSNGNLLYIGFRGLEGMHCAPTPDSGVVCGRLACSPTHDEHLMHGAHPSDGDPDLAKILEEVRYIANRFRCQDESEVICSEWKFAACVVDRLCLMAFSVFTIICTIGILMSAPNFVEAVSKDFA
# rat Adrenergic Receptor, Beta (Adrb), Non-selective Binding, Adrb1 (gene 24925), sequence (P18090 whole entry, looked up): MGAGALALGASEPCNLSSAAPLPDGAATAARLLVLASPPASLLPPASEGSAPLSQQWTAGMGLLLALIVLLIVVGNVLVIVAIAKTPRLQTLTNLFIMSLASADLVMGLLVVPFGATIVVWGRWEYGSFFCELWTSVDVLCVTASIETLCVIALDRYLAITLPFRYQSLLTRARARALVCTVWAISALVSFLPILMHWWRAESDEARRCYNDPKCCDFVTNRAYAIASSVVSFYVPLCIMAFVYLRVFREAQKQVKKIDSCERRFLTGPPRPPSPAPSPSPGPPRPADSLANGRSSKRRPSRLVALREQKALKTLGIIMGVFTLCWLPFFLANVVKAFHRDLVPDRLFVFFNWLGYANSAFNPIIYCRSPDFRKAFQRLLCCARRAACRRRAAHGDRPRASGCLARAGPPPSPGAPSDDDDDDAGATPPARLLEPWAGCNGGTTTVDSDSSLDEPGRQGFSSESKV
# bovine Gamma-Aminobutyric Acid Type A Receptor BDZ, alpha 1 site (GABARa1), GABRA1 (gene 780973), sequence (P08219 whole entry, looked up): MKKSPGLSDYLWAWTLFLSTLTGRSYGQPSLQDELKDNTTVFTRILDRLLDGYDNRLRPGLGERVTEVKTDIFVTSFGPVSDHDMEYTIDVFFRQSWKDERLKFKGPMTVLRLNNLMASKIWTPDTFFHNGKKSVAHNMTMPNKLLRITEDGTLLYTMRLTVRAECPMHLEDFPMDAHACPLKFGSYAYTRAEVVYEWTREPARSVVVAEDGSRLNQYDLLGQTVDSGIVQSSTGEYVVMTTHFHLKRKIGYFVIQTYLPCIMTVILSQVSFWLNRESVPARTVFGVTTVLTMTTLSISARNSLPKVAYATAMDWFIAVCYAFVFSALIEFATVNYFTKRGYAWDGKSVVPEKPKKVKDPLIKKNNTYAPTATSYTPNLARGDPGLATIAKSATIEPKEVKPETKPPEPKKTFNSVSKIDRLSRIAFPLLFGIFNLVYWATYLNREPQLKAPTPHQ
smiles,measurement,setting,value
Cc1cc2c3c(c1)C(c1ccccc1)=N[C@@H](NC(=O)c1ccncc1)C(=O)N3CC2,outcome,[1],inactive
same,AC50,[2],0.073 µM (active)
same,outcome,[3],inactive
same,AC50,[4],25 µM (active)
CC(C)(c1ccccc1)c1ccc(O)cc1,outcome,[3],inactive
same,AC50,[5],25 µM (active)
Cc1cc(-c2ccc(N)c(C)c2)ccc1N,outcome,[6],inactive
Cc1cc(O)ccc1Cl,outcome,NCBI gene 24521,inactive
Nc1ccc(-c2ccc(N)cc2)cc1,outcome,[7],inactive
CCOP(=S)(OCC)SCSC(C)(C)C,outcome,[8],inactive
O=C(NC(=O)c1c(F)cccc1F)Nc1cc(Cl)c(OC(F)(F)C(F)F)c(Cl)c1,outcome,[3],inactive
ClC1=C(Cl)[C@]2(Cl)[C@@H]3[C@@H]4C[C@@H]([C@H]5O[C@@H]45)[C@@H]3[C@@]1(Cl)C2(Cl)Cl,AC50,[9],10.6 µM (active)
Oc1ccc(C(c2ccc(O)cc2)(C(F)(F)F)C(F)(F)F)cc1,AC50,[7],41.2 µM (active)
same,AC50,[3],25 µM (active)
C[C@]12CCC(=O)C=C1CC[C@@H]1[C@@H]2CC[C@]2(C)C(=O)CC[C@@H]12,outcome,[3],inactive
same,AC50,[9],17.6 µM (active)
same,outcome,[10],inactive
CC1=C2C[C@H]3[C@@H](CC=C4C[C@@H](O)CC[C@@]43C)[C@@H]2CC[C@]12O[C@@H]1C[C@H](C)CN[C@H]1[C@H]2C,outcome,[7],inactive
same,outcome,[10],inactive
CCCCCCCCCC[N+](C)(C)CCCCCCCCCC,AC50,[11],17.6 µM (active)
same,outcome,Adra2b (gene 24174),inactive
same,outcome,[1],inactive
same,outcome,[2],inactive
same,outcome,[3],inactive
same,outcome,[9],inactive
same,AC50,NCBI gene 257648,41.7 µM (active)
same,AC50,[5],10.2 µM (active)
CCSC(=O)N(CC)C1CCCCC1,AC50,[1],40.1 µM (active)
ClC1=C(Cl)[C@]2(Cl)[C@@H]3[C@H]4C[C@H]([C@@H]5O[C@H]45)[C@@H]3[C@@]1(Cl)C2(Cl)Cl,AC50,[9],9.78 µM (active)
same,outcome,[12],inactive
O=C(N[C@H]1CN2CCC1CC2)c1cc2ccoc2cn1,AC50,[7],11 µM (active)
same,outcome,[6],inactive
same,outcome,[13],inactive
same,AC50,[14],1.75 µM (active)
same,AC50,Adra2b (gene 24174),16.4 µM (active)
same,AC50,[15],17.7 µM (active)
same,AC50,[8],0.0114 µM (active)
same,outcome,[12],inactive
CCC(C)(CC)c1cc(NC(=O)c2c(OC)cccc2OC)on1,outcome,[2],inactive
same,AC50,[16],2.57 µM (active)
same,outcome,[5],inactive
CN(C)CCO,AC50,[5],25 µM (active)
Clc1ccc(C(c2ccccc2Cl)C(Cl)(Cl)Cl)cc1 (configuration not stated),outcome,[12],inactive
CC(c1ccc(O)cc1)(c1ccc(O)cc1)c1ccc(O)cc1,outcome,[17],inactive
same,outcome,[4],inactive
CCC(=O)O[C@H]1CC[C@H]2[C@@H]3CCC4=CC(=O)CC[C@]4(C)[C@H]3CC[C@]12C,outcome,[11],inactive
same,outcome,[2],inactive
same,outcome,[12],inactive
CCC(C)(c1ccc(O)cc1)c1ccc(O)cc1,AC50,[3],25 µM (active)
same,AC50,[10],15.6 µM (active)
CCCCCCCCCc1ccc(O)cc1,outcome,[2],inactive
same,outcome,[12],inactive
